Hit rate of the full screen: of about 5,500 compounds, about 2,000 (36%) were called active. About 18% were inconclusive and are not listed. Cut-off read from the data, not from the text of the source: active = normalized growth mostly below about 0.91 (no sharp cut-off); inconclusive = no clear call, values can overlap the other calls; inactive = mostly above about 0.92. The list shows a part of the results.
Assay: chemical genetic growth profiling, strain panel (AID 1159580);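 note: tested at 20 µM; growth read once vehicle control cultures reached saturation at 30 °C; 1 = growth at the plate median or of vehicle wells; lower values mean less growth of the strain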
Conditions: S. cerevisiae deletion strains, growth OD

Measured: normalized growth

NC(=O)CI
inactive: locus YAL013W, strain DEP1, stronger effect = lower value 0.951 | locus YAL040C, strain CLN3, stronger effect = lower value 0.968 | locus YCL061C, strain MRC1 (second series), stronger effect = lower value 0.98 | locus YDR363W, strain ESC2, stronger effect = lower value 0.988 | locus YER002W, strain NOP16, stronger effect = lower value 0.949 | locus YGR229C, strain SMI1, stronger effect = lower value 0.942 | locus YJR075W, strain HOC1, stronger effect = lower value 0.966 | locus YNL175C, strain NOP13, stronger effect = lower value 0.947 | locus YNL197C, strain WHI3, stronger effect = lower value 0.936 | locus YNL224C, strain SQS1, stronger effect = lower value 0.972 | locus YPL055C, strain LGE1, stronger effect = lower value 0.956 | locus YPL241C, strain CIN2, stronger effect = lower value 0.966
active: locus YGR078C, strain PAC10, stronger effect = lower value 0.907 | locus YOR083W, strain WHI5 (second series), stronger effect = lower value 0.792

From PubChem BioAssay AID1159580 (chemical genetic matrix, 2015)
